From PubChem
This is a sample that favours compounds with a hit; in the whole collection about 4% have one here.
Rv3671c inh – Rv3671c (M. tuberculosis) protease inhibition; 0.048% of 320,000 active; inhibition, % at 5.96 µM; in the data active means inhibition above about 38%;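 further: extracellular domain of Rv3671c used as enzyme; 0% = enzyme with DMSO and 100% = no enzyme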
GDH-TPI counter – inhibits GDH-TPI coupling enzymes, artifact for Mtb FBA screen | inhibition, % at 4.8 µM | GDH-TPI coupled enzyme counterscreen, NADH absorbance | 1.2% of 360,000 active; in the data active means inhibition above about 30%;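 further: 0% = DMSO wells and 100% = wells lacking the enzyme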
Mtb FBA inh – inhibits M. tuberculosis FBA enzyme | 2.3% of 360,000 active | purified M. tuberculosis FBA, fluorescence read-out | inhibition, % at 1 µM; in the data active means inhibition above about 27%;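 further: 0% = vehicle and 100% = reference inhibitor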
Target sequence (P9WQA3 whole entry, looked up): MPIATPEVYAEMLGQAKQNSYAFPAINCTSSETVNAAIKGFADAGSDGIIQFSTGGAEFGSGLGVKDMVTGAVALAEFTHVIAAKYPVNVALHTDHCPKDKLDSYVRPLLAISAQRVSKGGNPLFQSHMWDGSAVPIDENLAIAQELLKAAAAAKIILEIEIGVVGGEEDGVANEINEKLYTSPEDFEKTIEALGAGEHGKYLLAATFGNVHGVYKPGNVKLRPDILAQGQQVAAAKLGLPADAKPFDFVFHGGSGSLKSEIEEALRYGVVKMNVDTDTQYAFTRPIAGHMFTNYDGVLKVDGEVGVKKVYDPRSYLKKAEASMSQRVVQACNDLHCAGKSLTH
Mtb bLac sens – beta-lactam sensitization of Mtb H37Rv. inhibition, % at 25 µM. 0.27% of 330,000 active. M. tuberculosis H37Rv growth with meropenem, percent inhibition; call rule not given here;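 further: growth measured after seven days incubation then overnight dye step; 0% = bacteria only wells and 100% = bacteria with antibiotic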
RecA intein inh – inhibitors of M. tuberculosis RecA intein splicing; P9WHJ3; cell-free RecA intein splicing, fluorescence; inhibition, % (no concentration beside the values); 0.75% of 290,000 active; AID 2221; in the data active means inhibition above about 30%;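 further: 0% = vehicle wells and 100% = reference inhibitor control wells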
UGM FP inh – inhibitors of M. tuberculosis UDP-galactopyranose mutase; 0.06% of 320,000 active; P9WIQ1; purified UGM, fluorescence polarization probe displacement; inhibition, % at 10 µM; AID 504406; in the data active means inhibition above about 10%, passing the limit was not always enough
* = called active by the depositor; x = no result shown; + = active, no number.

SMILES	Rv3671c inh	GDH-TPI counter	Mtb FBA inh	Mtb bLac sens	RecA intein inh	UGM FP inh
CC(=O)c1ccc(NC(=O)CSc2nnc(NC(=O)C3CC3)s2)cc1	-7	6	-1	-16	0	0
O=C1OCCN1C(=O)[C@H]1[C@H](c2ccc(Cl)cc2)C(c2ccccc2)=NN1c1ccc(Br)cc1	x	9	34*	x	x	x
Cc1ccc(C(=O)CCC(=O)OCC(=O)NNC(=O)c2ccccc2Cl)cc1	-5	5	-4	-2	x	1
N#CCCN1CCN(C(=S)c2ccc(-c3cccc(Cl)c3)o2)CC1	-14	39*	-3	74	5	-1
CCc1ccc(N2CC(C(=O)OCC(=O)Nc3ccc([N+](=O)[O-])cc3)CC2=O)cc1 (stereo not drawn)	1	15	0	5	x	-3
CC(C)(C)OC(=O)N/N=C/c1ccc(N2CCOCC2)s1	-4	35*	-3	-10	-3	-1
COc1ccc(OC)c(CCNC(=O)c2ccc3c(c2)N(Cc2ccc(F)cc2)CCS3)c1	-1	1	22	-10	2	-1
CCOC(=O)c1nc(C)nc(Sc2n[nH]c(-c3ccccc3)n2)c1C	5	0	-1	-5	3	2
Cc1ccc(S(=O)(=O)C(C#N)c2nc3ccccc3nc2N2CCCC2)cc1 (stereo not drawn)	-15	11	128*	1	-10	8
Cc1ccc(C)c(NS(=O)(=O)c2cc(C(=O)NCc3ccccn3)ccc2C)c1	-3	7	1	1	3	-1
CCOC(=O)c1sc(NC(=O)c2ccc(=O)[nH]c2)nc1C	-6	31*	4	-2	x	0
CCOC(=O)c1cc2c(=O)n3ccccc3nc2n(CCCOC)c1=NC(C)=O	0	19	+	1	x	3
Cc1c(CC(=O)N2C[C@H]3C[C@@H](C2)c2cccc(=O)n2C3)c(=O)oc2c(C)c(O)ccc12	-8	11	+	-5	-70	5
Cc1cccc(/N=C/c2c(O)[nH]c3ccccc23)n1	5	45*	0	4	x	-5
COc1ccc(-c2cc3ccc(OCC(=O)NCC4CCC(C(=O)O)CC4)cc3oc2=O)cc1 (stereo not drawn)	-2	42*	178*	1	-80	0
COc1ccccc1CNCCS(=O)(=O)NN1CCOCC1	x	0	-2	x	x	x
Cc1cc(OCC(=O)NC(Cc2ccc(Cl)cc2)C(=O)O)c2c(C)cc(=O)oc2c1 (stereo not drawn)	-10	6	74*	-5	-1	3
Cn1c(NCc2cccnc2)nc2cc(-c3cccc(C(=O)NCCO)c3)sc2c1=O	x	11	10	x	x	x
CCC(C)c1ccc(NC(=O)c2c([N+](=O)[O-])cnn2CC)cc1 (stereo not drawn)	x	5	-2	98	4	0
CNC(=O)c1ccc(-c2ccc(OC)cc2)s1	3	26	+	-10	3	-3
CCN1C=C(C(=O)OC)C(c2cccc(C)c2)C(C(=O)OC)=C1	1	17	+	27	-118	1
Cc1cc(Nc2cccc([N+](=O)[O-])c2)c2cccc(C)c2n1	3	16	0	4	x	-1
CCOC(=O)N1CCN(S(=O)(=O)N2CCCC(C(=O)NCc3ccc(C)cc3)C2)CC1 (stereo not drawn)	x	12	1	x	x	x
O=C(O)c1cc(-c2cc(C(=O)O)c3ccccc3n2)ccc1O	x	33*	9	x	x	x
CCn1c2ccccc2c2cc(/C=N/NC(=O)c3ccc(O)cc3)ccc21	-103	36*	15	3	-1	x
SMILES	Rv3671c inh	GDH-TPI counter	Mtb FBA inh	Mtb bLac sens	RecA intein inh	UGM FP inh
COc1ccc(N(CC(=O)NC2CCCC2)C(=O)Cn2nnc(-c3ccc(F)cc3)n2)cc1	-2	4	1	4	-1	-2
COc1cc2[nH]c(=O)c(C(=O)NCc3ccc(C)cc3)c(O)c2cc1OC	x	0	-2	x	x	x
CSC1=N/C(=C/c2cccnc2)C(=O)N1Cc1ccccc1	-4	32*	9	-13	-8	-3
CCOc1ccc(C2C(C#N)=C(N)Oc3nc[nH]c(=O)c32)cc1OC (stereo not drawn)	-7	3	2	-1	-4	-1
CCOc1ccc(S(=O)(=O)N(CC(=O)NCc2cccnc2)c2ccc(F)cc2)cc1	-4	6	-1	3	0	-1
O=Cc1ccnc(-c2ccc(OC(=O)c3ccco3)cc2)n1	4	-6	3	4	36*	4
COc1ccc(N(C(=O)Cc2cccs2)C(C(=O)NC2CCCC2)c2ccncc2)cc1 (stereo not drawn)	7	-16	-2	-9	-5	2
CCCn1c(=N)c(S(=O)(=O)c2ccccc2)cc2c(=O)n3cccc(C)c3nc21	2	-7	2	4	x	0
O=C(CSc1n[nH]c(-c2ccccc2F)n1)Nc1cc(F)ccc1F	-12	-2	-1	14	x	2
O=C(N/N=C/c1ccc(Br)o1)c1ccc2c(c1)OCCO2	-2	41*	1	16	-1	0
CCN(CC)c1ccc(/C=N/NC(=O)Cc2ccc(OC)c(OC)c2)cc1	0	46*	26	7	2	-1
Fc1ccc2nc(C(F)(F)F)cc(N3CCOCC3)c2c1	x	8	1	5	-2	-2
c1ccc(-c2nc3ccccc3[nH]2)nc1	1	0	6	14	1	3
O=C(C(=NNc1ccccc1)C(=S)Nc1ccccc1)c1ccccc1	x	x	-6	x	x	x
CCC(NC(=O)COc1cc2c(c3oc(=O)c(C)c(C)c13)CCC(C)(C)O2)C(=O)O (stereo not drawn)	3	7	+	3	-1	3
CSc1ncccc1C(=O)Nc1cccc(S(=O)(=O)N2CCCCC2)c1	-8	-2	-1	-4	x	1
CCOC(=O)C1=CCN(S(=O)(=O)c2ccccc2Cl)C1c1cccc(Br)c1 (stereo not drawn)	x	x	-2	x	x	x
CCc1ccc(OCC(=O)Nc2ccc(S(=O)(=O)Nc3cc(C)on3)cc2)c(Br)c1	-1	-4	3	13	7	-3
O=C1OCCN1C(=O)[C@H]1[C@H](c2ccccc2)C(c2cccc(Cl)c2)=NN1c1ccc(Br)cc1	x	8	54*	x	x	x
COC(=O)c1cn(C)c2ccc(S(=O)(=O)N3CCCCC3)cc2c1=O	x	40*	5	x	0	x
CCc1nn(CC(=O)NCCCN2CCOCC2)c(=O)c2cc3c(OC)cccc3n12	x	16	112*	x	x	x
O=C(Cn1c(=O)oc2cc(S(=O)(=O)N3CCCCC3)ccc21)N1CCCCC1	-11	-3	2	-6	-1	2
COc1cc(-c2noc(C)c2C(=O)NCCc2cccs2)cc(OC)c1OC	9	-6	2	-3	x	3
Cc1nc2ccccc2c(N)c1C(=O)/C=C/c1ccccc1	-7	37*	1	-4	-1	2
CCc1ccc(/C=C2/C(=O)NC(=O)N2C(C)=O)cc1	7	40*	1	51	-2	-1
Cc1c(N=C2NN=C(c3c[nH]c4ccccc34)CS2)c(=O)n(-c2ccccc2)n1C	-3	50*	0	-3	-1	0
COc1ccc(S(=O)(=O)N2CCCCC2)cc1C(=O)N1CCCCCC1	-2	-4	0	-2	0	-2
